Screening results: PubChem, National Center for Advancing Translational Sciences (NCATS)
MCF10A rerep = inducers of DNA re-replication in MCF 10A breast cells | MCF 10A DNA re-replication, Hoechst nuclear intensity, 48 h | Potency, µM (series often up to 46.1 µM), actives largely listed as activators | 350,000 tested, 2.9% active; also: nearly all actives have a fitted effect of over 50% in size
DT40 TDP1 CPT = growth inhibition of DT40 Tdp1-/-;hTDP1 cells with camptothecin (screen for TDP1 inhibitors). Potency, µM (doses to about 46.2 µM), most hits filed as inhibitors. chicken DT40 Tdp1-/-;hTDP1 cells + 20 nM CPT, ATP luminescence, 48 h. 420,000 tested, 12% active. AID 686979; also: nearly all actives have a fitted effect of over 55% in size
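Chicken DT40 Tdp1-/- cells complemented with human TDP1, 400 cells/well, exposed to compounds plus 20 nM camptothecin for at least 48 h at 37 C; viability read as ATP content by CellTiter-Glo luminescence.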
DT40 TDP1 no CPT = qHTS for Inhibitors of human tyrosyl-DNA phosphodiesterase 1 (TDP1): qHTS in cells in absence of CPT; AID 686978, 2013; DT40 Tdp1-/- hTDP1 cells, no CPT, ATP luminescence, 48 h; 420,000 tested, 15% active; Potency, µM (doses to about 46.2 µM), actives largely listed as inhibitors; also: nearly all actives have a fitted effect of over 55% in size
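Luminescent ATP content (CellTiter-Glo) served as the growth readout. Knockout chicken DT40 cells expressing human TDP1 were exposed to compounds without camptothecin for a minimum 48 hr at 37 °C.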
Chronic BCR inh = chronic active BCR signaling inhibition; AID 493014; Potency, µM (top dose mostly 46.1 µM), actives largely listed as inhibitors; 340,000 tested, 0.05% active; ABC-DLBCL IkBa-CBG/CBR reporter, luminescence ratio, 4 h; active = well fitted inhibition curve with a large enough effect in the signal ratio, with a control signal flat, not every such curve was filed as active; inconclusive = small, poorly fitted or top-dose-only effect, or effect the other way, or a change in a side signal; the % refers to the signal ratio
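Concentration-response series (up to 46 uM) were applied to TMD8 dual-reporter cells for 4 h at 37C with doxycycline. Green/red ratio, after filter-overlap correction, defined %Activity; red signal alone was normalised to basal cells and zero luminescence.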
IL-1B inflam inh = inhibitors of inflammasome signaling (IL-1 beta secretion); THP-1 LPS/ATP IL-1B secretion, AlphaLISA, 16 h; active compounds read low; activity change, % at 57.5 µM; 360,000 tested, 4.7% active; AID 743279; in the data active = activity change below about -50%; inconclusive = mostly about -30% to -49%
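Secreted IL-1B measured by AlphaLISA bead assay after 16 h compound exposure of THP-1 cells; compounds (final up to 57.5 uM) added 1 h before LPS (250 ng/mL) and ATP (1.25 mM) stimulation; lower signal means less secretion.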
SW480 rereplic = DNA re-replication induction in SW480 cells | SW480 DNA re-replication, Hoechst DNA content imaging, 48 h | Potency, µM (series often up to 46.1 µM), actives largely listed as activators | 340,000 tested, 1.8% active | AID 624297; also: nearly all actives have a fitted effect of over 55% in size
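Readout is total intensity of Hoechst-stained nuclei, excited at 405 nm and collected at 500-530 nm. Compound treatment lasted 48 hr at 37 C in 5% CO2 before staining.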
Hits are given with their value; – = inactive; ? = inconclusive; · = not tested or not shown. Rows were chosen to be rich in hits. Some 19% of all compounds tested hit in one or more screens of this group. Unless noted, calls follow the shape of the dose curve; as a rule, active = well fitted curve in the direction sought with a large enough effect; inconclusive = small, poorly fitted or top-dose-only effect, or another doubt; inactive = no such curve, though single readings can be large; an effect the other way counts as inactive or inconclusive.

SMILES | MCF10A rerep | DT40 TDP1 CPT | DT40 TDP1 no CPT | Chronic BCR inh | IL-1B inflam inh | SW480 rereplic
Cc1ccc(-c2nnc(Nc3ccc(S(N)(=O)=O)cc3)c3ccccc23)cc1S(=O)(=O)N1CCCCC1 | · | – | – | · | · | ·
Cc1ccc(NCc2ccccc2O)cc1C | – | ? | – | – | – | –
Cc1cc2nc(-c3cccc(Cl)c3)c(Cc3ccsc3)n2c(C)c1Br | · | ? | ? | · | – | ·
O=C(CSc1ncnc2c1nnn2Cc1ccccc1F)NCC1CCCO1 (centres undefined) | ? | ? | – | ? | -90.1 | –
COc1cccc(-c2cc(C(=O)Nc3ccc(F)cc3)[nH]n2)c1 | · | ? | 16µM | · | · | ·
CC(=O)N1CCc2c(sc3c2c(=O)n(-c2ccccc2Cl)c(=O)n3C)C1 | · | – | – | – | · | ·
CCC(C)NC(=O)CN(c1ccc(Cl)c(Cl)c1)S(C)(=O)=O (centres undefined) | – | – | – | – | – | –
COc1ccc(C(C)=O)cc1COC(=O)c1c(C)noc1C | – | ? | 15µM | – | – | ?
COc1cccc(NC(=O)CN(C)C(=O)c2cc(-c3cccc(Br)c3)nc3ccccc23)c1 | 13µM | ? | 16.4µM | ? | -54.6 | ?
COc1ccccc1/C=C/C=N/n1c(C)nnc1C | – | – | – | ? | – | –
O=C(Nc1cccc2c1CCCC2)c1ccccc1F | – | ? | – | – | – | –
CCCCN(CC(=O)NCc1ccc(Cl)cc1)S(=O)(=O)c1ccc2c(c1)OCCO2 | ? | ? | 23.1µM | – | – | –
COc1ccc2oc(=N)c(C(=O)NCc3ccccc3)cc2c1 | – | – | ? | – | – | –
Cc1ccc(-n2nnnc2CNC(=O)c2ccc(Br)o2)cc1C | – | – | – | – | – | –
COc1cc(CNCc2cccs2)ccc1OCc1cccs1 | – | – | ? | ? | -84 | –
CCCNC(=O)N1CCN(c2nc(C(C)C)c3c(c2C#N)CC(C)(C)OC3)CC1 | – | 29.1µM | – | ? | – | ?
COc1ccccc1CC(=O)Nc1ncc(C)s1 | – | ? | 16.4µM | – | – | –
Cc1cccc(N2CCN(S(=O)(=O)c3ccc4c(c3)C(C(C)C)C(=O)N4)CC2)c1C (centres undefined) | · | 5.17µM | 11.6µM | · | · | ·
CCC(=O)N1Cc2cc(C(=O)Nc3nccs3)nc(-c3cccc(-c4ccccc4OC)c3)c2[C@@H]1CCO | · | 4.6µM | 4.6µM | · | – | ·
C=CCn1c(SCC(=O)NCC2CCCO2)nnc1-c1ccccc1 (centres undefined) | ? | – | – | – | – | –
O=c1cc(CN2CCN(c3ccccc3F)CC2)c2c(ccc3ccccc32)o1 | · | 16.4µM | 18.4µM | · | – | ·
O=C(NC1CCN(Cc2ccccc2)CC1)c1ccccc1OCc1ccccc1 | – | ? | 7.3µM | – | – | –
COC(=O)C1CCN(CCCOc2ccc(CN3CCN(c4ccc([N+](=O)[O-])cc4)CC3)cc2)CC1 | – | – | 21µM | – | – | –
CN1CCN(c2ccc(-c3cccc(NC(=O)COc4ccc(Cl)cc4Cl)c3)nn2)CC1 | ? | ? | ? | – | – | –
Fc1ccc(CSc2nnc3ccccn23)c(Cl)c1 | – | – | – | – | – | ?
SMILES | MCF10A rerep | DT40 TDP1 CPT | DT40 TDP1 no CPT | Chronic BCR inh | IL-1B inflam inh | SW480 rereplic
CN(C(=O)COC(=O)C(C)(C)Oc1ccc(Cl)cc1)c1c(N)n(Cc2ccccc2)c(=O)[nH]c1=O | – | – | ? | – | – | –
Cc1ccc(C2CC(=O)n3nc(-c4ccc(Cl)cc4)nc3S2)cc1 (centres undefined) | · | – | – | · | · | ·
Cc1cc(C(=O)COC(=O)c2cccc(O)c2)c(C)n1C1CC1 | – | ? | ? | – | – | –
O=C1NC[C@H](CCCCN2C[C@H](Cc3ccccc3)N(CCc3ccc(O)cc3)C(=O)C2=O)N(CC2CCCCC2)C1=O | · | – | ? | · | – | ·
CCOC(=O)c1cc2sccc2n1CC(=O)N1c2ccccc2CC1C (centres undefined) | – | 18µM | 21µM | – | – | –
O=C(CCC(=O)CCN1CCCCC1)CCN1CCCCC1 | ? | 13µM | 20.6µM | · | – | ?
CC1(Cc2cc(Cl)ccc2C(F)(F)F)C(=O)Nc2ccc(-c3ccc(F)c(Cl)c3)cc21 (centres undefined) | · | ? | ? | · | – | ·
C[C@H]1CN([C@@H](C)CO)C(=O)CCCn2nncc2CO[C@H]1CN(C)S(=O)(=O)c1ccc(Oc2ccccc2)nc1 | · | 10.3µM | 8.2µM | · | – | ·
Cc1ccc2nc(NC(=O)CSc3nccn3Cc3ccc(Cl)cc3)sc2c1 | · | – | – | · | · | ·
Cc1occc1C(=O)Nc1cccc([N+](=O)[O-])c1 | – | – | – | – | – | ?
CCS(=O)c1ccccc1C(=O)OC(C)C(=O)Nc1ccc(S(=O)(=O)N2CCCC2)cc1 (centres undefined) | – | 13µM | ? | – | – | –
Cc1ccc(NC(=O)CN2C(=O)COc3ccc(S(=O)(=O)N4CCCCCC4)cc32)cc1C | · | ? | 14.6µM | · | · | ·
O=C(CCSCc1cccc(Cl)c1)NCc1ccccc1Cl | · | ? | 26µM | – | · | ·
O=C(NCC(c1ccco1)N1CCCC1)c1sc2ccccc2c1Cl (centres undefined) | ? | ? | 21µM | – | – | –
COc1ccc(C(C(=O)NCc2ccccc2)N(C(=O)Cn2nnc3ccccc32)c2cccc(OC)c2)cc1 (centres undefined) | · | ? | – | · | · | ·
CCOc1ccc(CC(=O)Nc2c(C(=O)c3ccccc3)oc3ccc(Cl)cc23)cc1OCC | · | – | ? | · | · | ·
Nc1nonc1C(=O)NCCNCc1ccccc1OCc1ccccc1F | – | ? | 20.6µM | ? | – | –
C1=C(c2ccccc2)CCN(c2nc3ccccc3n3cnnc23)C1 | – | ? | 16µM | ? | – | –
CCOc1ccc2nc(SC3CC(=O)N(c4cccc(OC)c4)C3=O)sc2c1 (centres undefined) | ? | 3.3µM | 3.7µM | – | – | ·
O=C1C=C(c2cccc(CO)c2)C[C@@H](c2ccc(Cl)cc2)C1 | – | ? | ? | – | – | –
O=C(/C=C/c1ccc([N+](=O)[O-])cc1)NCCc1ccccc1 | – | ? | ? | ? | – | –
CN(/N=C/c1c[nH]c2ccccc12)c1cnn(-c2ccc(F)c(Cl)c2)c(=O)c1Cl | ? | 26µM | 26µM | ? | – | –
CC1CCCC(NC(=O)CCC(=O)NCc2ccccc2)C1C (centres undefined) | – | – | – | – | – | –
Cc1c(C(=O)Nc2cccc(F)c2)cnn1-c1ccccc1 | – | 18.4µM | 14.6µM | ? | – | –
